According to publication PMC4336329 (PLoS ONE, 2015):
Screen size: about 310,000 compounds; about 14,000 (4.5%) showed an effect of 50% or more. The effect is printed as a negative number. For the sample, strong results were picked, then their nearest neighbours and some compounds at random.

molecular target: human ether-à-go-go-related gene (hERG) potassium channel (human, UniProt Q12809); assay: primary screen, population patch clamp on CHO cells stably expressing hERG; higher = less effect of the substance
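Further: peak tail current of the secondary pulse compared with the same well before compound.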

Sequence of human ether-à-go-go-related gene (hERG) potassium channel (Q12809 whole entry, looked up): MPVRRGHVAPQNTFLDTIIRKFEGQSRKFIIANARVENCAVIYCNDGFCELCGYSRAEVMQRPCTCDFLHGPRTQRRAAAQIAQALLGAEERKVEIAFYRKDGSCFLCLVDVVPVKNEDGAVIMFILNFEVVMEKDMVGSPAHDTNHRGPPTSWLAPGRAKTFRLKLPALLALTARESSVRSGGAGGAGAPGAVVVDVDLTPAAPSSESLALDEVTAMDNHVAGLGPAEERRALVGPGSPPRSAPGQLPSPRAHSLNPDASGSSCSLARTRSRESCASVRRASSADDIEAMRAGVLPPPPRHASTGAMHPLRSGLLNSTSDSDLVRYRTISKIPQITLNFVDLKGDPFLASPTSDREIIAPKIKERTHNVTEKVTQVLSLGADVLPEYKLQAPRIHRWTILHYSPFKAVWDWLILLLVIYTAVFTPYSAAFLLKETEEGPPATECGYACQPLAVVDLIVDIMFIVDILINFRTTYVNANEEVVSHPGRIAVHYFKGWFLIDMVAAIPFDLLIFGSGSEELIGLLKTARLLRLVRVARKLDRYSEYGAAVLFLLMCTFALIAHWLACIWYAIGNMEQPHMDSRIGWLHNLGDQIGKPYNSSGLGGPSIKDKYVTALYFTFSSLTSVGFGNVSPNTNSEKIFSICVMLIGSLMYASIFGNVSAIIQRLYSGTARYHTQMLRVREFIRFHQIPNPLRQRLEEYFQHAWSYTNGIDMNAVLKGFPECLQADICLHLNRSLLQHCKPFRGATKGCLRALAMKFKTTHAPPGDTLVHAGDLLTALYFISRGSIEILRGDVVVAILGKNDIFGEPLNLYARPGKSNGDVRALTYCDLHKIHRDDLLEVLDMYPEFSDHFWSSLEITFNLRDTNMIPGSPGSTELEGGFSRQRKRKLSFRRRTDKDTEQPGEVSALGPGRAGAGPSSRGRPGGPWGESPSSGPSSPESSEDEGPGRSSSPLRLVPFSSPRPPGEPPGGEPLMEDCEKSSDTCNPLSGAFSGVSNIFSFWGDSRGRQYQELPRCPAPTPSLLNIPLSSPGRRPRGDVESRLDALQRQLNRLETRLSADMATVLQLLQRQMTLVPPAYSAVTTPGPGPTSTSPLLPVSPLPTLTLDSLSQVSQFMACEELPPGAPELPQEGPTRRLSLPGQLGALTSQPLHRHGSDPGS

SMILES | hERG current change (%, negative = inhibition) at 10uM
Cc1ccc(CN2CCN(Cc3cnc(C)[nH]3)CC2CCO)cc1 (stereo not drawn) | 10.8%
O=C(CC12CC3CC(CC(C3)C1)C2)N1CCCOC1 | -3.81%
COc1cc(NC(=O)C23CC4CC(C2)CC(n2nnc(C)n2)(C4)C3)c(OC)cc1Cl | 4.76%
COC(=O)[C@]1(C)N[C@H](c2ccc(-c3ccc(F)cc3)cc2)[C@@H]2C(=O)N(C)C(=O)[C@@H]21.O=C(O)C(F)(F)F | -1.3%
CN(CC(=O)Nc1ccccc1C(F)(F)F)C(=O)C1CCN(C(=O)c2ccc(Cl)cc2)CC1 | -31.8%
COc1ccc(N2CCN(C(=O)c3oc4ccccc4c3NC(=O)Cc3cccc(OC)c3)CC2)cc1 | -30.2%
O=C(COC(=O)C1(c2ccc(Cl)cc2)CCCC1)N1CCc2ccccc21 | -1.16%
CC(C)N1CCC(N2CCN(Cc3ccc(-c4ccccc4Cl)o3)CC2CCO)CC1 (stereo not drawn) | -66.6%
CCOc1ccccc1C(C(=O)NCCOC)N(CCOC)C(=O)Cn1nnc2ccccc21 (stereo not drawn) | 18.5%
C=CCn1c(SCC(=O)N2CCN(C(=O)c3ccco3)CC2)nc2sc(CC)cc2c1=O | -76.3%
CN1CCN(C(c2cc3cc4c(cc3[nH]c2=O)OCCO4)c2nnnn2C2CCCC2)CC1 (stereo not drawn) | -9.91%
COc1ccccc1CNS(=O)(=O)c1ccc2c(c1)NC(=O)CS2 | -1.59%
[N-]=[N+]=NC(c1ccccc1)c1nc2ccccc2[nH]c1=O (stereo not drawn) | -7.74%
CC(C)C(=O)N1CCN(c2ccc([N+](=O)[O-])cc2Cl)CC1 | -30.9%
CCOc1ccc(NC(=O)c2ccccc2CO)cc1 | 16.2%
O=C(NCCCn1ccnc1)c1cc(-c2ccc(Br)cc2)on1 | -51.6%
Cc1cc(C(=O)Nc2nc3c(s2)CCCC3)no1 | -16.8%
COc1cc2c(cc1OC)CN(CC(=O)Nc1ccc(C#N)cc1)CC2 | -63.1%
O=C(/C=C/c1ccc([N+](=O)[O-])cc1)N1CCN(S(=O)(=O)c2ccccc2)CC1 | -34.1%
Cc1ccc(S(=O)(=O)/C(C#N)=C/c2c(N3CCN(C)CC3)nc3c(C)cccn3c2=O)cc1 | -67.5%
O=C(CN1CCCN(S(=O)(=O)c2ccc(F)cc2)CC1)Nc1cccc(F)c1 | -50.3%
Cc1ccc(OCc2ccccc2Br)c([N+](=O)[O-])n1 | 16.7%

SMILES | hERG current change (%, negative = inhibition) at 10uM
O=C(COc1ccccc1)N1CCN(C(=O)COc2ccccc2)CC1 | -32.2%
COc1ccc(CCNC(=O)COC(=O)Cc2ccc(OC)cc2)cc1 | 9.48%
NC1=Nc2cccc3cccc1c23 | 21.3%
C/C(=N\NC(=O)C1CC1c1ccccc1)c1ccc(C)s1 (stereo not drawn) | -6.02%
CCC(C)NCCCOc1cc(Cl)ccc1Cl.O=C(O)C(=O)O (stereo not drawn) | -42.3%
COc1ccc(CC(=O)N(C)CC(=O)Nc2ccccc2SC)cc1 | 8.56%
COc1ccc(-c2nnc(N3CCOCC3)c3ccccc23)cc1 | -2.78%
O=C(Nc1nnc(Cc2ccc(Cl)cc2)s1)c1cccnc1 | 13.9%
CC1CCC(NC(=O)C2CCN(c3c4c(nc5ncnn35)CCC4)CC2)CC1 (stereo not drawn) | -19.3%
O=C(Nc1ccc(S(=O)(=O)N2CCCCC2)cc1)c1ccco1 | -10.7%
COCCCNC(=O)Cn1cc(C(C)=O)c2ccccc21 | 17.7%
CC(=O)c1cccc(NC(=O)/C(=C\c2cccnc2)NC(=O)c2ccco2)c1 | -10.6%
CCOC(=O)C1(CC2CCCCO2)CCN(Cc2nc3ccccc3nc2C)CC1 (stereo not drawn) | -21.2%
CCN(CC(=O)NCc1cccs1)C(=O)CCOc1ccccc1C | -19.8%
Cc1ccc(S(=O)(=O)NCc2ccccc2)cc1C(=O)N(C)CC(=O)Nc1c(Cl)cccc1Cl | -30.4%
C=CCn1cc(C(=O)NCCN(CC)CC)c(=O)c2cc(S(=O)(=O)N3CCCCCC3)ccc21 | -71.6%
O=C(CNS(=O)(=O)c1ccccc1)NCC(=O)OCc1ccccc1F | 13.7%
Clc1ccc(OCCNCCc2ccccc2)cc1.O=C(O)C(=O)O | -73.7%
Cc1ccnc(NS(=O)(=O)c2ccc(NC(=O)Cc3ccc(Cl)cc3)cc2)n1 | 14.3%
CCN(CC)CCCCCC(=O)Nc1ccccc1C(=O)Nc1ccccc1 | -55.8%
Cc1ccc(NC(=S)N2CCN(S(=O)(=O)c3c(F)cccc3F)CC2)cc1C | -17.6%
CCCCCCNC(=O)CCNS(=O)(=O)c1ccc(C)cc1 | -12.8%

SMILES | hERG current change (%, negative = inhibition) at 10uM
COc1ccc(CCN(C)C(=O)c2cc(-c3ccccc3)nc3ccc(C)cc23)cc1OC | -52.1%
Cc1[nH]c2ccccc2c1C(=O)C(=O)NC1CC(=O)N(c2ccc(F)cc2)C1 (stereo not drawn) | -51.9%
CN1CCN(c2ccc(S(=O)(=O)N3CCCCC3)cc2NC(=O)CSCc2ccccc2)CC1 | -20.5%
CCn1c(=O)c(C(=O)NNC(=O)c2cccc(Cl)c2)c(O)c2ccccc21 | 32.4%
CCC(c1nnnn1Cc1ccc(F)cc1)N1CCN(C)CC1 (stereo not drawn) | -1.38%
O=C(NC1CCCCC1)C12CC3CC(C1)CC(n1cncn1)(C3)C2 | 0.934%
O=C(CSCc1cccc(Br)c1)NC1CC1 | -6.25%
COc1ccc(N2CCN(CCCNC(=O)Nc3ccccc3)CC2)cc1 | -64.5%
COc1ccc(S(=O)(=O)Nc2c(NC3CCCCC3)c3ccccc3oc2=O)cc1OC | -6.99%
Cc1ccc(-c2cc(C(=O)N3CCOCC3)c3cc(C)ccc3n2)cc1 | -4.82%
CCn1c(SCC(=O)NC2CCCC2)nnc1-c1ccoc1C | 14%
COC(=O)c1c(C)oc2ccc(OC(=O)N3CCOCC3)cc12 | -8.62%
CCCCN(C)CCCNC(=O)c1cn(C)c2ccc(S(=O)(=O)N(C)C3CCCCC3)cc2c1=O | -75%
Cc1cc(C)cc(NC(=O)C2CCN(c3nc(C)cc(C)n3)CC2)c1 | -3.58%
C/C=C(\C)C(=O)NCCN1C2=NC[C@@H](C)N2C[C@H]1Cc1ccc(O)cc1 | 12.9%
O=C(/C=C/c1ccccc1)NCCS(=O)(=O)N1CCN(c2ccccc2F)CC1 | -3.41%
CCOC(=O)c1ccc(NC(=S)N(CCCN2CCCCC2)Cc2ccco2)cc1 | -72.7%
COc1cc(C)nc(N2CCCC(C(=O)Nc3cc(Cl)ccc3OC)C2)n1 (stereo not drawn) | 9.96%
Cc1cccc(C(=O)N(C)c2nnc(-c3ccncc3)s2)c1 | 1.3%
CCc1nn(CC(=O)NCCCN(Cc2ccccc2)C(C)C)c(=O)c2cc3sccc3n12 | -43.8%
CCC(=NCCO)c1c(O)n(-c2ccc(Cl)cc2)c(=O)[nH]c1=O | 15.5%
Cc1nn(C)c(NC(=O)c2ccc(Cl)cc2Cl)c1Br | -11.4%
